From PubChem BioAssay (Tox21)
Results filed as inconclusive are left out. Calls of active or inactive are those of the source. Unless noted, calls come from the whole dose curve.

Legend:
[1] = Nuclear factor erythroid 2-related factor 2/antioxidant responsive element (Nrf2/ARE) small molecule agonists: luciferase reporter gene qHTS assay in human keratinocytes (AID 1919969); note: nearly all actives have a fitted effect of over 35% in size; note: potency is the fitted concentration of half-maximal effect
[2] = biological target: Gonadotropin-releasing hormone receptor (Homo sapiens) (UniProt P30968); assay: Human gonadotropin-releasing hormone receptor (GnRHR) small molecule agonists, calcium flux assay in GnRHR-HEK293 cells (AID 1920063); note: nearly all actives have a fitted effect of over 35% in size
Chain of Gonadotropin-releasing hormone receptor (Homo sapiens) (P30968 whole entry, looked up): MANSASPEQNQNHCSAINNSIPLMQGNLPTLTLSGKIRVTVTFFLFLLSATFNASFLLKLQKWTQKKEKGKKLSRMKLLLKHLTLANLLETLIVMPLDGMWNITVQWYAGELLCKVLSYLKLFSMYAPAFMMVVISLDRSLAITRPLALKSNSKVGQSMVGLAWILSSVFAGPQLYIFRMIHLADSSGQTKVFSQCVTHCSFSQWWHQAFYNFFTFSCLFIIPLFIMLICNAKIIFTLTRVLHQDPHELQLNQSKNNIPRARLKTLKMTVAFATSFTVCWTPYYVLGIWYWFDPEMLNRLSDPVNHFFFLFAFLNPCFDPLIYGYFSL
Outline: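 Compounds dissolved in DMSO are pin-transferred onto dye-loaded GnRHR-HEK293 cells, which were seeded 18 h before at 37 C/5% CO2. Calcium signal is read as fluorescence intensity at 1 s intervals for 3 min.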

[3] = biological target: KiSS-1 receptor (Homo sapiens) (UniProt Q969F8); assay: Human kisspeptin (KISS1R) small molecule agonists, calcium flux assay in KISS1R-HEK293 cells (AID 1920064; active = well fitted activation curve with a large enough effect in the repeat runs)
Chain of KiSS-1 receptor (Homo sapiens) (Q969F8 whole entry, looked up): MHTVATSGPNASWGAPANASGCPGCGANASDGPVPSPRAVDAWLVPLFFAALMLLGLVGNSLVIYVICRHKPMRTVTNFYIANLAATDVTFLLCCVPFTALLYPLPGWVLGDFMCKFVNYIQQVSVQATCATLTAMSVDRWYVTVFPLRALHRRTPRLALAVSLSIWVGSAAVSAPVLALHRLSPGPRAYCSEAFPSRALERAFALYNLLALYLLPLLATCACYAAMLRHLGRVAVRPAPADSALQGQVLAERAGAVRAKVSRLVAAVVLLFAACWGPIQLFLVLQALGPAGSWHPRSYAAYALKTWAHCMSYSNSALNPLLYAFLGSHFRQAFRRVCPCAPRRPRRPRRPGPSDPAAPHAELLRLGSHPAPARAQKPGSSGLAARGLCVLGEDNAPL
Outline: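 Cell line: HEK293, stable human KISS1R. Dye loading 1 h at 37 C after 18 h culture. Read: kinetic fluorescence, 480/540 nm, 3 min at 1 s intervals.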

[4] = G protein-coupled receptor (GPCR) small molecule agonists, calcium flux assay: HEK293 wild type cell line counter screen (AID 1920065)
Outline: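 Tox21 10K compounds, 15 concentrations each in triplicate, pin-transferred in DMSO onto dye-loaded cells; kinetic read at 480/540 nm for 3 min, 1 s intervals.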

[5] = p53 small molecule agonists, cell-based qHTS assay with human liver microsomes (AID 1963577);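 note: p53 response element beta-lactamase reporter cells with liver microsomes plus NADPH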
Outline: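 HLM-supplemented p53RE-bla reporter assay: 16 h compound exposure at 37 C, microsomes and NADPH each 0.5 mg/mL final, read by fluorescence intensity.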

[6] = p53 small molecule agonists, cell-based qHTS assay: qHTS cell viability counter screen (AID 1963581); note: nearly all actives have a fitted effect of over 45% in size; note: potency is the fitted concentration of half-maximal effect
Outline: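 ATP content measured by luminescence in HCT-116 p53RE-bla cells treated 16 h at 37 C, same wells as the reporter screen.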

[7] = biological target: 5-hydroxytryptamine receptor 2A (Homo sapiens) (UniProt P28223); assay: 5-hydroxytryptamine receptor 2A (HTR2A) small molecule antagonists, cell-based qHTS assay (AID 1963586); note: nearly all actives have a fitted effect of over 45% in size; note: potency is the fitted concentration of half-maximal effect
Chain of 5-hydroxytryptamine receptor 2A (Homo sapiens) (P28223 whole entry, looked up): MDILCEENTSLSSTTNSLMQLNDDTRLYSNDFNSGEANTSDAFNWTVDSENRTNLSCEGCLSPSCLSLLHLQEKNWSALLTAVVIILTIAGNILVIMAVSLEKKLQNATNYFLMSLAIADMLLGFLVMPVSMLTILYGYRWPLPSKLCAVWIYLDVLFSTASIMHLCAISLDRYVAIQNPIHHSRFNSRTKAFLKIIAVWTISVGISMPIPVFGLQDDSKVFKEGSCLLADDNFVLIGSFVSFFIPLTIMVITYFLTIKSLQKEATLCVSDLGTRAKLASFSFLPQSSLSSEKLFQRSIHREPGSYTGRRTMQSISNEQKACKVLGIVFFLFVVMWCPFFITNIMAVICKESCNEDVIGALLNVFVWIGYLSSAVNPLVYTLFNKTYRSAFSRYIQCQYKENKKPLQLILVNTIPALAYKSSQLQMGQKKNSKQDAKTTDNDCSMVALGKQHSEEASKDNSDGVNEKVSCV
Outline: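 CHO cells stably expressing human HTR2A were plated for 18 h at 37 C, then loaded with calcium dye for 1 h. Compounds were preincubated 5 min at room temperature before DOI (4 nM solution) was added. Kinetic fluorescence was read for 3 min.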

[8] = biological target: 5-hydroxytryptamine receptor 2A (Homo sapiens) (UniProt P28223); assay: 5-hydroxytryptamine receptor 2A (HTR2A) small molecule agonists, cell-based qHTS assay (AID 1963587); note: nearly all actives have a fitted effect of over 30% in size
Outline: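 Kinetic calcium-flux fluorescence (2 min, 1 sec intervals) after compound addition in agonist mode. HTR2A-CHO cells were cultured 18 h, then dye-loaded 1 h at 37 C.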

[9] = biological target: Muscarinic acetylcholine receptor M1 (Homo sapiens) (UniProt P11229); assay: Cholinergic receptor muscarinic 1 (CHRM1) small molecule antagonists, cell-based qHTS assay (AID 1963588); note: nearly all actives have a fitted effect of over 40% in size
Chain of Muscarinic acetylcholine receptor M1 (Homo sapiens) (P11229 whole entry, looked up): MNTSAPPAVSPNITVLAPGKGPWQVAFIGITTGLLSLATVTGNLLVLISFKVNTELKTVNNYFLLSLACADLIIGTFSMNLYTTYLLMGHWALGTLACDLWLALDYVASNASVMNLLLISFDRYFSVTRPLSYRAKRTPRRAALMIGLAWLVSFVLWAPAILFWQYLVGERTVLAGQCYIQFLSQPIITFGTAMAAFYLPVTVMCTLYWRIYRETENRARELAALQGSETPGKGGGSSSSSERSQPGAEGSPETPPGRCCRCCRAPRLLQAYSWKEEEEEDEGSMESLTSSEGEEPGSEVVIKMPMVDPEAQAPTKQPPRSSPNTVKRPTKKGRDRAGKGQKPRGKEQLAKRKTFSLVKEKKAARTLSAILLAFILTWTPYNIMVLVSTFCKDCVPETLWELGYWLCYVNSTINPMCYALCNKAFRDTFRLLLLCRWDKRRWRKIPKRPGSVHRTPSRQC
Outline: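 Compounds were tested at 15 concentrations in three independent runs. Dye-loaded CHRM1-CHO cells were exposed 5 min at room temperature before stimulation by acetylcholine added at 50nM. Intracellular calcium was read kinetically on FDSS for 3 min.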

[10] = biological target: Muscarinic acetylcholine receptor M1 (Homo sapiens) (UniProt P11229); assay: Cholinergic receptor muscarinic 1 (CHRM1) small molecule agonists, cell-based qHTS assay (AID 1963589); note: nearly all actives have a fitted effect of over 35% in size
Outline: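 Homogeneous fluorescence calcium flux, agonist mode. Human M1-expressing CHO cells; compound dosed at 15 concentrations, three independent runs; signal sampled every 1 sec.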

[11] = cAMP Responsive Elements (CRE) small molecule agonists, cell-based qHTS assay (AID 1963590)
Outline: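 HEK 293T cells stably bearing CRE-bla were plated at 2,000 cells per well and rested 18 h. Compounds, positive controls or DMSO were added for 3 h at 37 C. LiveBLAzer B/G substrate was then loaded for 2 h at room temperature.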

[12] = biological target: Beta-2 adrenergic receptor (Homo sapiens) (UniProt P07550); assay: Adrenergic beta2 receptor (ADRB2) small molecule antagonists, cell-based qHTS assay (AID 1963592); note: series mostly up to about 92 µM; nearly all actives have a fitted effect of over 50% in size
Chain of Beta-2 adrenergic receptor (Homo sapiens) (P07550 whole entry, looked up): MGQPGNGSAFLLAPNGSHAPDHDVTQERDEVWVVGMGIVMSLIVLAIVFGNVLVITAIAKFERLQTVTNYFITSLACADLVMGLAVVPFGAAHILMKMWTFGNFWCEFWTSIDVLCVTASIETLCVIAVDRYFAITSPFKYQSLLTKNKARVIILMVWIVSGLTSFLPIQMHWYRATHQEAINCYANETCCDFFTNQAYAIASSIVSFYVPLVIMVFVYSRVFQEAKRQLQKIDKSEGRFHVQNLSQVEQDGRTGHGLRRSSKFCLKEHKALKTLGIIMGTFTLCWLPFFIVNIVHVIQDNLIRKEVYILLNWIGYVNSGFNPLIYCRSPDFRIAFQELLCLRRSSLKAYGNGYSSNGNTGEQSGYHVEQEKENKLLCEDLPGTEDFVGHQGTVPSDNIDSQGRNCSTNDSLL
Outline: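 Assay format: CHO-ADRB2 cells, 18-20hr seeding at 37C/5% CO2, then compound plus 1nM isoproterenol agonist mix for 0.5hr RT. Homogeneous time-resolved fluorescence cAMP detection after 1hr, expressed as 665/615 nm ratio.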

[13] = biological target: Beta-2 adrenergic receptor (Homo sapiens) (UniProt P07550); assay: Adrenergic beta2 receptor (ADRB2) small molecule agonists, cell-based qHTS assay (AID 1963593);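 note: CHO cells stably overexpressing human ADRB2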
Outline: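 CHO cells stably over-expressing ADRB2 were plated overnight at 37C, then dosed with compounds plus a stimulation mix containing 100uM IBMX and 25uM Ro-20-1724 for 0.5hr at room temperature. cAMP was measured by HTRF competition, 1hr.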

[14] = biological target: D(2) dopamine receptor (Homo sapiens) (UniProt P14416); assay: Dopamine D2 receptor (DRD2) small molecule agonists, cell-based qHTS assay (AID 1963594); note: nearly all actives have a fitted effect of over 35% in size
Chain of D(2) dopamine receptor (Homo sapiens) (P14416 whole entry, looked up): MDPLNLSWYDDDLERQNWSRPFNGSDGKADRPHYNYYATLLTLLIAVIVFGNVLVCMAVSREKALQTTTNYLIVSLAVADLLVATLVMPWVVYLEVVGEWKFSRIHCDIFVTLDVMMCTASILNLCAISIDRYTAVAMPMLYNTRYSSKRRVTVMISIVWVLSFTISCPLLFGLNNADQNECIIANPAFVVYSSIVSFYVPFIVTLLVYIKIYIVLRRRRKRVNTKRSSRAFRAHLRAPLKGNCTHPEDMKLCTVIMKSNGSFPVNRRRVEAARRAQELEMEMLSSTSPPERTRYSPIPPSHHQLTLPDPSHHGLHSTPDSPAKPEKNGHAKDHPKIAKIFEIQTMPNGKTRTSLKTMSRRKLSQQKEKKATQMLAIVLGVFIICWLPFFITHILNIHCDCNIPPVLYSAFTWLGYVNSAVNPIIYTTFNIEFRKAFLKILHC
Outline: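 cAMP accumulation in DRD2-HEK293 cells measured by HTRF after 1 h detection; compounds added 10 min before NKH477 (200nM […]) forskolin-analogue stimulation, 30 min at room temperature, with Ro20-1724 present at 0.1 mM final.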

[15] = biological target: D(2) dopamine receptor (Homo sapiens) (UniProt P14416); assay: Dopamine D2 receptor (DRD2) small molecule antagonists, cell-based qHTS assay (AID 1963595; active = well fitted inhibition curve with a large enough effect in the signal ratio in the repeat runs, with a control signal flat; the % refers to the signal ratio)
Outline: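 Antagonist mode in DRD2-HEK293 cells: after compound addition with 0.1 mM Ro20-1724, cells received quinpirole (12 nM) and NKH477 (200 nM) for 30 min at room temperature; HTRF cAMP read after 1 h detection.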

[16] = p53 small molecule agonists, cell-based qHTS assay with rat liver microsomes (AID 1963578)
Outline: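 Quantitative HTS of the Tox21 10K library: p53RE-bla cells, rat liver microsomes plus NADPH at 0.5 mg/mL final each, 16 h at 37 C, beta-lactamase fluorescence detection.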

[17] = p53 small molecule agonists, cell-based qHTS assay with human liver microsomes: qHTS cell viability counter screen (AID 1963579); note: nearly all actives have a fitted effect of over 45% in size
Outline: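 Viability of p53RE-bla cells is measured as CellTiter-Glo luminescence following a 16 h, 37 C incubation with compound, liver microsomes from human donors and NADPH.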

[18] = p53 small molecule agonists, cell-based qHTS assay with rat liver microsomes: qHTS cell viability counter screen (AID 1963580); note: nearly all actives have a fitted effect of over 45% in size
Outline: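 Rat liver microsome (0.5 mg/mL final) and NADPH (0.5 mg/mL final) co-incubation with compounds for 16 h at 37 C on HCT-116 p53RE-bla cells; cytotoxicity taken from intracellular ATP luminescence.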

[19] = p53 small molecule agonists, cell-based qHTS assay (AID 1963582; active = well fitted activation curve with a large enough effect in the signal ratio in the repeat runs, not every such curve was filed as active; the % refers to the signal ratio)
Outline: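 16 h compound exposure (37 C) of p53 response element–bla cells, preceded by 5 h recovery at 37 C/5% CO2; read-out via LiveBLAzer B/G FRET substrate, 2 h RT, fluorescence intensity.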

[20] = cAMP Responsive Elements (CRE) small molecule antagonists, cell-based qHTS assay (AID 1963591; active = well fitted inhibition curve with a large enough effect in the signal ratio in the repeat runs, not every such curve was filed as active; the % refers to the signal ratio)
Outline: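 First, CRE-bla HEK293T cells settled 18 h at 37 C. Next, compound and 0.25 uM final NKH477 were applied for 3 h. Last, LiveBLAzer B/G substrate was loaded for 2 h at room temperature.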
% is set by controls: 0 for no effect and ±100 for the full control effect.

CNC(=S)NN
active: Potency [1] 6.11 µM
inactive: Potency [2] | Potency [3] | Potency [4] | Potency [5] | Potency [6] | Potency [7] | Potency [8] | Potency [9] | Potency [10] | Potency [11] | Potency [12] | Potency [13] | Potency [14] | Potency [15]

C=CC[N+]1([C@H]2C[C@H]3[C@@H]4CC[C@H]5C[C@H](OC(C)=O)[C@@H](N6CCCCC6)C[C@]5(C)[C@H]4CC[C@]3(C)[C@H]2OC(=O)CC)CCCCC1
inactive: Potency [1] | Potency [2] | Potency [3] | Potency [4] | Potency [16] | Potency [17] | Potency [18] | Potency [6] | Potency [19] | Potency [8] | Potency [9] | Potency [10] | Potency [11] | Potency [20] | Potency [12] | Potency [13] | Potency [14] | Potency [15]

O=C1Nc2ccc(Cl)cc2[C@@](C#CC2CC2)(C(F)(F)F)O1
active: Potency [7] 14.5 µM
inactive: Potency [1] | Potency [2] | Potency [3] | Potency [4] | Potency [16] | Potency [17] | Potency [18] | Potency [6] | Potency [19] | Potency [9] | Potency [12]

COc1cc2ncnc(Nc3cccc(Cl)c3)c2cc1OC
inactive: activity, positive = activation [1] -25.9% [at 19 µM] | activity change [2] -1.73% [at 11.8 µM, active compounds read high] | activation [3] 1.01% [at 15.8 µM] | activation [4] -0.385% [at 11.8 µM] | activation [5] -11.3% [at 13.5 µM] | activity change, negative = cytotoxicity [17] -15.6% [at 13.5 µM] | activity change, negative = cytotoxicity [6] -12.1% [at 13.5 µM] | activation [19] -4.37% [at 13.5 µM] | activity, negative = inhibition [7] 2.95% [at 12.7 µM] | activation [8] -3.99% [at 15.9 µM] | activity, negative = inhibition [9] -4.44% [at 12.6 µM] | activation [10] -1.11% [at 15.8 µM] | activity change, negative = inhibition [12] -2.49% [at 19 µM] | activation [14] -4.16% [at 19 µM]

Cc1ccc(O)c(N)c1
inactive: Potency [2] | Potency [3] | Potency [4] | Potency [5] | Potency [17] | Potency [18] | Potency [6] | Potency [19] | Potency [7] | Potency [8] | Potency [9] | Potency [11] | Potency [20] | Potency [12] | Potency [15]
active: Potency [1] 24.4 µM

Nc1cccc2c(N)cccc12
inactive: Potency [2] | Potency [3] | Potency [4] | Potency [5] | Potency [18] | Potency [8] | Potency [9] | Potency [10] | Potency [11]
active: Potency [1] 13.7 µM | Potency [6] 0.646 µM

O=C1c2ccccc2C(=O)c2c1ccc(O)c2O
inactive: Potency [1] | Potency [2] | Potency [3] | Potency [4] | Potency [5] | Potency [17] | Potency [6] | Potency [19] | Potency [7] | Potency [8] | Potency [9] | Potency [10] | Potency [11] | Potency [20] | Potency [12] | Potency [13] | Potency [14]

O=S(=O)(O)c1cc(I)c(O)c2ncccc12
inactive: Potency [1] | Potency [2] | Potency [3] | Potency [4] | Potency [5] | Potency [17] | Potency [18] | Potency [6] | Potency [19] | Potency [7] | Potency [8] | Potency [9] | Potency [10] | Potency [11] | Potency [20] | Potency [12] | Potency [13] | Potency [15]
